# Assay results as given in PubChem BioAssay (EPA / NIEHS).
# Several values for one entry are separate records, joined by “and”; a condition that tells them apart may be missing. Identical values can stand only once. Some compounds were tested as several samples or in several runs, with calls that do not always agree. Activity calls are given as the source filed them. Rule for the calls: active = hit-call score of the fitted dose curve at least 0.9, where 1 is the maximum; inactive = score below 0.9.
# Molecular target: Hepatocyte nuclear factor 6 (Homo sapiens) (UniProt Q9UBC0)
# Sequence (Q9UBC0 whole entry, looked up): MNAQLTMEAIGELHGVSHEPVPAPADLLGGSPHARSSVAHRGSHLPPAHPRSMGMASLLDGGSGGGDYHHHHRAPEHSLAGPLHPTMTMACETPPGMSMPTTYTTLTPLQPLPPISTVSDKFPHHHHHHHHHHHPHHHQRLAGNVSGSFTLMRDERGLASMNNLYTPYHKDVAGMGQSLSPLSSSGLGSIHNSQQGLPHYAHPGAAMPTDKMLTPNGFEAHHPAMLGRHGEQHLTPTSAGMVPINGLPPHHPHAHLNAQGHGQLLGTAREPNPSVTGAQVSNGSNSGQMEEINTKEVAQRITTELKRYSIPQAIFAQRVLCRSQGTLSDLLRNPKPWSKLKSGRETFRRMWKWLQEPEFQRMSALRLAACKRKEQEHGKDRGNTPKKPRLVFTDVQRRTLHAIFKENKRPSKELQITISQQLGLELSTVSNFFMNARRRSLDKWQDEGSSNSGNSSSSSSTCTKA
# Test: ATG_HNF6_CIS: Attagene CIS-FACTORIAL HepG2 Assay for human Hepatocyte Nuclear Factor 6 (HNF6) (AID 2282952)
# Conditions: HepG2 Attagene cis-factorial HNF6 reporter transcription; actives raise or lower the signal
# In short: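 Twenty-four-hour chemical treatment of reporter-transfected HepG2 cells precedes RNA isolation, DNase-treated reverse transcription and PCR of reporter sequences. Labelled fragments are sized by capillary electrophoresis and fitted bidirectionally versus DMSO.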
Compound,outcome,AC50
COc1cc(-c2ccc(N)c(OC)c2)ccc1N,inactive,–
CCC(=O)c1ccccc1,inactive,–
BrCCBr,inactive,–
C[C@]12CC[C@H](O)CC1=CC[C@@H]1[C@@H]2CC[C@]2(C)C(=O)CC[C@@H]12,inactive,–
Nc1cccc2ccccc12,inactive,–
O=[N+]([O-])c1ccc2c3c(cccc13)CC2,inactive,–
C[C@H]1O[C@@H](O[C@H]2[C@@H](O)C[C@H](O[C@H]3[C@@H](O)C[C@H](O[C@H]4CC[C@@]5(C)[C@H](CC[C@@H]6[C@@H]5CC[C@]5(C)[C@@H](C7=CC(=O)OC7)CC[C@]65O)C4)O[C@@H]3C)O[C@@H]2C)C[C@H](O)[C@@H]1O,–,0.0564 µM (active)
Clc1ccc(COC(Cn2ccnc2)c2ccc(Cl)cc2Cl)cc1 (centres undefined),inactive,–
Nc1ccc(-c2ccc(N)c(Cl)c2)cc1Cl,inactive,–
CCC1(c2ccc(N)cc2)CCC(=O)NC1=O (centres undefined),inactive,–
Oc1ccc(-c2ccccc2)cc1,inactive,–
O=C(O)C(Cl)(Cl)Cl,inactive,–
C[C@H]1CCCC(=O)CCC/C=C/c2cc(O)cc(O)c2C(=O)O1,inactive,–
CC(C)(C)c1cc(O)ccc1O,inactive,–
O=C(O)C(F)(F)C(F)(F)C(F)(F)C(F)(F)C(F)(F)C(F)(F)F,inactive,–

# Molecular target: Heat shock factor protein 1 (Homo sapiens) (UniProt Q00613)
# Sequence (Q00613 whole entry, looked up): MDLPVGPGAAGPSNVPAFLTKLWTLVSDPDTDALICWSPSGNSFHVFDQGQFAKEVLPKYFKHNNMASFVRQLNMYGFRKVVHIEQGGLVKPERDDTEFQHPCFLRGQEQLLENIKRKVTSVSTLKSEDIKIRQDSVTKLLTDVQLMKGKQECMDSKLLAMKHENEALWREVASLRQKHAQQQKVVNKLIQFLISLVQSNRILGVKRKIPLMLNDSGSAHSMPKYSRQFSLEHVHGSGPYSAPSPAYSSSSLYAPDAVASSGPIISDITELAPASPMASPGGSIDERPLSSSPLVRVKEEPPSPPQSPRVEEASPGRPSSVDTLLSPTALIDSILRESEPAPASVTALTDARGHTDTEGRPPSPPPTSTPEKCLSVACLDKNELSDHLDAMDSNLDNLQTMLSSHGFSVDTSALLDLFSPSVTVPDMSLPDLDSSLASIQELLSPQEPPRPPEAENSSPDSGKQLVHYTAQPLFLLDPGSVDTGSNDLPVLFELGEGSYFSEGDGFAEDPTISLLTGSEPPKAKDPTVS
# Test: ATG_HSE_CIS: Attagene CIS-FACTORIAL HepG2 Assay for human Heat Shock Transcription Factor 1 (HSE) (AID 2282953)
# Conditions: HepG2 HSE cis-reporter, Attagene RNA transcription; actives raise or lower the signal
# In short: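 Read-out: fluorescence of reporter-specific RT-PCR fragments separated by capillary electrophoresis. HepG2 carrying transfected cis-element reporter units; 24 h dosing; activity fitted in both directions relative to DMSO baseline.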
Compound,outcome,AC50
COc1cc(-c2ccc(N)c(OC)c2)ccc1N,inactive,–
CCSC(C)CC1CC(=O)C(C(CC)=NOC/C=C/Cl)=C(O)C1 (centres undefined),inactive,–
CC(=O)C=C(C)C,inactive,–
CCC(=O)c1ccccc1,inactive,–
CN(C)N=O,inactive,–
CCc1ccccc1N,inactive,–
C[C@]12CC[C@H](O)CC1=CC[C@@H]1[C@@H]2CC[C@]2(C)C(=O)CC[C@@H]12,inactive,–
Nc1cccc2ccccc12,inactive,–
O=Cc1cccc(Oc2ccccc2)c1,inactive,–
O=CC=O,inactive,–
O=C/C=C/c1ccccc1,inactive,–
Clc1ccc(C2(Cn3cncn3)CC(Br)CO2)c(Cl)c1 (centres undefined),–,177 µM (active)
Clc1ccc(COC(Cn2ccnc2)c2ccc(Cl)cc2Cl)cc1 (centres undefined),inactive,–
CCCCCCCCC(=O)NCc1ccc(O)c(OC)c1,–,125 µM (active)
CCC1(c2ccc(N)cc2)CCC(=O)NC1=O (centres undefined),inactive,–
CCCCCCCCCl,inactive,–
CC(=O)[O][Hg][c]1ccccc1,inactive,–

Compound,outcome,AC50
O=C(O)C(Cl)(Cl)Cl,inactive,–
CC(C)(c1ccccc1)c1ccc(O)c(C(C)(C)c2ccccc2)c1,–,17.9 µM (active)
COC[C@H](C)N(C(=O)CCl)c1c(C)csc1C,inactive,–
CC(=[OH+])/C=C(/C)[O-].CC(=[OH+])/C=C(/C)[O-].CC(=[OH+])/C=C(/C)[O-].[Fe],inactive,–
CCCCCCCCc1ccc(O)cc1,inactive,–
C[C@H]1CCCC(=O)CCC/C=C/c2cc(O)cc(O)c2C(=O)O1,–,23.7 µM (active)
O=C(O)C(F)(F)C(F)(F)C(F)(F)C(F)(F)C(F)(F)C(F)(F)C(F)(F)C(F)(F)C(F)(F)C(F)(F)F,inactive,14.9 µM (active)
Cc1ccc2ccccc2c1C,inactive,–
O=S(=O)(c1ccc(Cl)cc1)c1ccc(Cl)cc1,inactive,–
CC(C)(C)c1cc(O)ccc1O,–,187 µM (active)
COC(=O)Cc1ccccc1,inactive,–
COC(=O)c1sccc1S(=O)(=O)NC(=O)Nc1nc(C)nc(OC)n1,inactive,–
O=C(O)C(F)(F)C(F)(F)C(F)(F)C(F)(F)C(F)(F)C(F)(F)F,inactive,–
N#CCCO,inactive,–
C[C@]12CCC(=O)C[C@@H]1CC[C@@H]1[C@@H]2CC[C@]2(C)[C@@H](O)CC[C@@H]12,inactive,–
CCc1ccccc1C,inactive,–

# System: not listed separately
# Test: ATG_MRE_CIS: Attagene CIS-FACTORIAL HepG2 Assay for human Metal Responsive Element (MRE) (AID 2282954)
# Conditions: HepG2 MRE cis-reporter transcription, Attagene multiplex; actives raise or lower the signal
# In short: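 Endogenous MRE-dependent transcription read as reporter mRNA in transiently transfected human HepG2 cells at 24 h. RNA reverse-transcribed, PCR-amplified, labelled and resolved by capillary electrophoresis; gain or loss relative to DMSO.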
Compound,AC50,outcome
COc1cc(-c2ccc(N)c(OC)c2)ccc1N,49.7 µM (active) and 57.9 µM (active),–
CCSC(C)CC1CC(=O)C(C(CC)=NOC/C=C/Cl)=C(O)C1 (centres undefined),–,inactive
CC(=O)C=C(C)C,–,inactive
CCC(=O)c1ccccc1,–,inactive
CN(C)N=O,–,inactive
CCc1ccccc1N,–,inactive
BrCCBr,–,inactive
C[C@]12CC[C@H](O)CC1=CC[C@@H]1[C@@H]2CC[C@]2(C)C(=O)CC[C@@H]12,–,inactive
Nc1cccc2ccccc12,–,inactive
O=Cc1cccc(Oc2ccccc2)c1,–,inactive
O=CC=O,–,inactive
CCC[CH2][Sn]([CH2]CCC)([CH2]CCC)[O]C(=O)c1ccccc1,–,inactive
O=[N+]([O-])c1ccc2c3c(cccc13)CC2,–,inactive
C[C@H]1O[C@@H](O[C@H]2[C@@H](O)C[C@H](O[C@H]3[C@@H](O)C[C@H](O[C@H]4CC[C@@]5(C)[C@H](CC[C@@H]6[C@@H]5CC[C@]5(C)[C@@H](C7=CC(=O)OC7)CC[C@]65O)C4)O[C@@H]3C)O[C@@H]2C)C[C@H](O)[C@@H]1O,–,inactive
O=C/C=C/c1ccccc1,–,inactive
Clc1ccc(C2(Cn3cncn3)CC(Br)CO2)c(Cl)c1 (centres undefined),145 µM (active),–
Clc1ccc(COC(Cn2ccnc2)c2ccc(Cl)cc2Cl)cc1 (centres undefined),–,inactive
CCCCCCCCC(=O)NCc1ccc(O)c(OC)c1,131 µM (active),–
Nc1ccc(-c2ccc(N)c(Cl)c2)cc1Cl,46.5 µM (active),–
CCC1(c2ccc(N)cc2)CCC(=O)NC1=O (centres undefined),–,inactive

Compound,AC50,outcome
Oc1ccc(-c2ccccc2)cc1,149 µM (active),–
CCCCCCCCCl,–,inactive
CC(=O)[O][Hg][c]1ccccc1,5.86 µM (active),–
O=C(O)C(Cl)(Cl)Cl,–,inactive
CC(C)(c1ccccc1)c1ccc(O)c(C(C)(C)c2ccccc2)c1,13.3 µM (active),–
COC[C@H](C)N(C(=O)CCl)c1c(C)csc1C,–,inactive
CC(=[OH+])/C=C(/C)[O-].CC(=[OH+])/C=C(/C)[O-].CC(=[OH+])/C=C(/C)[O-].[Fe],–,inactive
CCCCCCCCc1ccc(O)cc1,–,inactive
C[C@H]1CCCC(=O)CCC/C=C/c2cc(O)cc(O)c2C(=O)O1,33.1 µM (active),–
O=C(O)C(F)(F)C(F)(F)C(F)(F)C(F)(F)C(F)(F)C(F)(F)C(F)(F)C(F)(F)C(F)(F)C(F)(F)F,23.2 µM (active) and 15.5 µM (active),–
Cc1ccc2ccccc2c1C,–,inactive
O=S(=O)(c1ccc(Cl)cc1)c1ccc(Cl)cc1,101 µM (active),–
CC(C)(C)c1cc(O)ccc1O,120 µM (active),–
COC(=O)Cc1ccccc1,–,inactive
COC(=O)c1sccc1S(=O)(=O)NC(=O)Nc1nc(C)nc(OC)n1,–,inactive
O=C(O)C(F)(F)C(F)(F)C(F)(F)C(F)(F)C(F)(F)C(F)(F)F,–,inactive
N#CCCO,–,inactive
C[C@]12CCC(=O)C[C@@H]1CC[C@@H]1[C@@H]2CC[C@]2(C)[C@@H](O)CC[C@@H]12,87 µM (active) and 42.6 µM (active),inactive
CCc1ccccc1C,–,inactive
